The values that follow come from ChEMBL document CHEMBL2218924, “A broad activity screen in support of a chemogenomic map for kinase signalling research and drug discovery” (Biochem J, 2013).

For experiment [1], the target named is T1, Serine/threonine-protein kinase 3 (Homo sapiens) (UniProt Q13188).
T1 sequence (whole entry): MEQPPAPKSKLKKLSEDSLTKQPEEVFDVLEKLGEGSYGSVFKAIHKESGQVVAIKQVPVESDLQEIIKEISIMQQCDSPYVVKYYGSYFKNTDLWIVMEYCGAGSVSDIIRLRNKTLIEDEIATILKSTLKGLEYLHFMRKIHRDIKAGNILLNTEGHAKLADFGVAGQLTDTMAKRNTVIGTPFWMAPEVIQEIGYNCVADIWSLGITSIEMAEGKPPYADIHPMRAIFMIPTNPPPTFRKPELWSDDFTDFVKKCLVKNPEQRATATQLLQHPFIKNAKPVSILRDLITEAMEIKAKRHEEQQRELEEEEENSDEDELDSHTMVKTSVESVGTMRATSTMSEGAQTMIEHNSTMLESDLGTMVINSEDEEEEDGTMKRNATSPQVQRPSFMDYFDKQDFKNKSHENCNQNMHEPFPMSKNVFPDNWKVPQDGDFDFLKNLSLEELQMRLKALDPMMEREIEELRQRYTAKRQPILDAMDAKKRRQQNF
To be noted: at 1 µM.

Experiment [2] addresses T1, Serine/threonine-protein kinase 3 (Homo sapiens). To be noted: at 10 µM.
Experiment [3] addresses Serine/threonine-protein kinase 24 (Homo sapiens) (UniProt Q9Y6E0). To be noted: at 1 µM.
The target is the same in experiment [4]. As to conditions: at 10 µM.
For experiment [5], the target named is T2, Tyrosine-protein kinase Mer (Homo sapiens) (UniProt Q12866).
T2 sequence (whole entry): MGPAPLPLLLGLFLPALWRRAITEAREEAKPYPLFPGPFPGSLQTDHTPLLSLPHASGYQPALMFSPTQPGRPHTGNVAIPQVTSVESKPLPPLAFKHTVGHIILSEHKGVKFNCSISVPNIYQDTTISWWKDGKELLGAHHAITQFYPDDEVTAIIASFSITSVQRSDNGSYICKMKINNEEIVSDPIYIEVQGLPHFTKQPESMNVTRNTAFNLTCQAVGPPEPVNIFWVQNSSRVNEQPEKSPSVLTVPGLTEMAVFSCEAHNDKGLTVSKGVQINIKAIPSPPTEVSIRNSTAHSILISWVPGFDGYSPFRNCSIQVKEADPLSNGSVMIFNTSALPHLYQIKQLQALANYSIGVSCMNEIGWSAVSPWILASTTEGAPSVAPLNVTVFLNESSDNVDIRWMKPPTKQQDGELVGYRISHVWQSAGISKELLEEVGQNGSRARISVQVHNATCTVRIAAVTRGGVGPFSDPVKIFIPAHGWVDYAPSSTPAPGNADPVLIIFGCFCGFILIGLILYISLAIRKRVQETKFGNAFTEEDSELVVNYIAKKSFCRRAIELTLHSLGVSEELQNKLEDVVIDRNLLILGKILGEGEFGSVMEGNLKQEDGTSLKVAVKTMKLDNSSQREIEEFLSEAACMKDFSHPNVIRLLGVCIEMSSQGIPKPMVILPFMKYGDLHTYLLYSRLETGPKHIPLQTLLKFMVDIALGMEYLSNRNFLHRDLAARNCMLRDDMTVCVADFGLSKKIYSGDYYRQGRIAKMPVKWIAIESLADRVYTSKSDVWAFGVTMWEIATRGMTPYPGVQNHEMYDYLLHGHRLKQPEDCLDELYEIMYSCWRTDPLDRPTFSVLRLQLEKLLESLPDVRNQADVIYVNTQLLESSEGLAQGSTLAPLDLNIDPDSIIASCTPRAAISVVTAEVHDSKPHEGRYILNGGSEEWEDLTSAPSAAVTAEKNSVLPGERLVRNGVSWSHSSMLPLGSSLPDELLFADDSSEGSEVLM
As to conditions: at 1 µM.

Experiment [6] concerns the target T2, Tyrosine-protein kinase Mer (Homo sapiens). As to conditions: at 10 µM.
Experiment [7] deals with Hepatocyte growth factor receptor (Homo sapiens) (UniProt P08581). As to conditions: at 1 µM.
Experiment [8] has the same target. To be noted: at 10 µM.
Experiment [9] deals with MAP kinase-interacting serine/threonine-protein kinase 2 (Homo sapiens) (UniProt Q9HBH9). To be noted: at 10 µM.
The target is the same in experiment [10]. As to conditions: at 1 µM.

Each structure is given as a SMILES string.

Sequence of Hepatocyte growth factor receptor (Homo sapiens) (P08581 whole entry): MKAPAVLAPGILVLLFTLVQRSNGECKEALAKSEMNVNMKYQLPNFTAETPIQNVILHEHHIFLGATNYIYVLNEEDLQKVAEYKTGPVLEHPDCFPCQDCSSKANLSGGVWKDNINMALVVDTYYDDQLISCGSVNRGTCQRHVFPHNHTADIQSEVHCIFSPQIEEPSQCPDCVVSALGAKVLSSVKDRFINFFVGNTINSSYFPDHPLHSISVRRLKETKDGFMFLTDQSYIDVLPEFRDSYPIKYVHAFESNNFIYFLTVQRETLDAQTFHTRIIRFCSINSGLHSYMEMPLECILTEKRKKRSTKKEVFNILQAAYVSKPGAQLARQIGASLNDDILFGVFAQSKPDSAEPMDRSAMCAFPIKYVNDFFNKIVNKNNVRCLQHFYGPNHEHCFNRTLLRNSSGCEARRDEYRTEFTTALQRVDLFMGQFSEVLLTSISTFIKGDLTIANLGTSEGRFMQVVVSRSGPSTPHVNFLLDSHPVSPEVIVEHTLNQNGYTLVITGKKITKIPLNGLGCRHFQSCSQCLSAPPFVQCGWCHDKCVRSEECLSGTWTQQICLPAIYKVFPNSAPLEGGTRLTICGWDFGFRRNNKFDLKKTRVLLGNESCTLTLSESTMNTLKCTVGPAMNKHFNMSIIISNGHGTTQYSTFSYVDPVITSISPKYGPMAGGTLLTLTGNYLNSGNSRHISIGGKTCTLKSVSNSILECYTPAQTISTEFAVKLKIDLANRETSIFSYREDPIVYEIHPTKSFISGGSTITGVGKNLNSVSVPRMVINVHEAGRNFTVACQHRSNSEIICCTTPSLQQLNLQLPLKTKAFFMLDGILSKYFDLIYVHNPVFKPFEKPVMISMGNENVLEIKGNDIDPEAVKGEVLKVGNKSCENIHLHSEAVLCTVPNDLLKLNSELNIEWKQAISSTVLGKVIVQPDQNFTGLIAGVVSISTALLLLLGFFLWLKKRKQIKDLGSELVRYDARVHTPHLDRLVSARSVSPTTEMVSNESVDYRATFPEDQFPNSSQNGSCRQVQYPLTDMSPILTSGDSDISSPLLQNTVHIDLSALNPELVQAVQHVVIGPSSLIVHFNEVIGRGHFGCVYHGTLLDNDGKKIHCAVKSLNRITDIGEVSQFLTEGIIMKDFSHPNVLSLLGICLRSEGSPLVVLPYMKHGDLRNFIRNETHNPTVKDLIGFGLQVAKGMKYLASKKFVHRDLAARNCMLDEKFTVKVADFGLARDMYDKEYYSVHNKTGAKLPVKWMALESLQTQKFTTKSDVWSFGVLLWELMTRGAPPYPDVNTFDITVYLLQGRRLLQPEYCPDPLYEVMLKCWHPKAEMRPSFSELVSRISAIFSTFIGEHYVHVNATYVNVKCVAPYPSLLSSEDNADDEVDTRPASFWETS
Sequence of Serine/threonine-protein kinase 24 (Homo sapiens) (Q9Y6E0 whole entry, looked up): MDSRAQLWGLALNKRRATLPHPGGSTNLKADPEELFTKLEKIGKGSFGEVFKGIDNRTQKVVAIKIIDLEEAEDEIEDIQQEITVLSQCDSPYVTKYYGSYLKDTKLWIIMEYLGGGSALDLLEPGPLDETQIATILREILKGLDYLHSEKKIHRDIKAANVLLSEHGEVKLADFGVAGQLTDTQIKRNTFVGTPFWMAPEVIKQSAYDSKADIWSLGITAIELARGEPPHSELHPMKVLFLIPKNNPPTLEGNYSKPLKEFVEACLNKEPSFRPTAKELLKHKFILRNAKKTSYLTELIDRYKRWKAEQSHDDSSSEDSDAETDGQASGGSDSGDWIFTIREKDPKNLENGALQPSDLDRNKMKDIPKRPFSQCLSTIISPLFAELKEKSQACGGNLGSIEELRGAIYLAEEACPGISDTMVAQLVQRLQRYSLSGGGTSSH
Sequence of MAP kinase-interacting serine/threonine-protein kinase 2 (Homo sapiens) (Q9HBH9 whole entry, looked up): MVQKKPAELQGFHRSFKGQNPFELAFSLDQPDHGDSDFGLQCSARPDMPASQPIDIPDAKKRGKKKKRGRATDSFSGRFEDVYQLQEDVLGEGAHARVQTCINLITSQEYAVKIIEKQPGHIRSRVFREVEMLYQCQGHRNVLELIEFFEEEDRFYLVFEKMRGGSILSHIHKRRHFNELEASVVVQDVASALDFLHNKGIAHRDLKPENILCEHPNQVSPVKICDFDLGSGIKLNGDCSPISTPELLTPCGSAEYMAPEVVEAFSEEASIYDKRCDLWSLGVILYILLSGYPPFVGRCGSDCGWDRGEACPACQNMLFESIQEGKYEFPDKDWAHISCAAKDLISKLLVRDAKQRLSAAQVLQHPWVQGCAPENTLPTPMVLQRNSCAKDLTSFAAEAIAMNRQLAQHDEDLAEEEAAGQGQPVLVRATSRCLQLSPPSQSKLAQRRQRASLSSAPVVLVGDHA

Broadly, the residual activity is the signal under treatment as a percentage of the control signal. As to `CCN(CC)C(=O)c1ccc(Nc2nc(OCC3CCCCC3)c3nc[nH]c3n2)cc1`, the residual activity in [1] amounted to 66%; in experiment [2], 7%; in [3], 63%; in [4] it was 16%; in experiment [5] it was 15%; in experiment [6], 0%. The results for the residual activity in experiment [7], in experiment [8] and in [9] were 45%, 9% and 44%, respectively.

Consider `COc1cccc(-c2cc(=O)c3ccccc3o2)c1N`, for which the residual activity in experiment [1] was found to be 97%; in experiment [2] it was 98%; in [3], 91%; in experiment [4], 89%; in [5], 96%; in [6], 101%. The residual activity in [7] came to 117%; in experiment [8], 116%; in [10], 107%; in [9], 113%.

Consider `O=C1Nc2ccccc2/C1=C1/Nc2ccccc2/C1=N\OCCC(O)CO` (configuration not stated), for which the residual activity was 4% in [1]; 1% in experiment [2]; 27% in experiment [3]; 3% in experiment [4]; 1% in experiment [5]; -1% in experiment [6]. Also, the residual activity in experiment [7] is 45%; in experiment [8], 37%; in experiment [10], 66%; in experiment [9] it was 44%.

For the compound `O=C(Nc1cccc(Nc2nccc(Nc3cccc(C(F)(F)F)c3)n2)c1)C1CC1`, the residual activity was determined as 89% in [1]; 60% in [2]; 72% in experiment [3]; 65% in experiment [4]; 72% in experiment [5]; 70% in [6]. Besides, the residual activity in [7] stood at 79%; in experiment [8] it was 55%; in experiment [10], 70%; in experiment [9] it was 77%.

In the case of `O=C1NC(=O)/C(=C/c2ccc3c(c2)OC(F)(F)O3)S1`, the residual activity turned out to be 106% in experiment [1]; 102% in experiment [2]; 60% in experiment [3]; 70% in experiment [4]; 110% in [5]; 95% in experiment [6]. Further, the residual activity came out at 87% in [7], 78% in experiment [8], 109% in experiment [10] and 96% in [9].

As for `O=C1Nc2ccc(Br)cc2/C1=C\c1cc2c([nH]1)CCCC2`, the residual activity was 46% in experiment [1]; 61% in experiment [2]; 77% in [4]; 68% in [5]; 45% in experiment [6]; 104% in experiment [7]. For the same compound, the residual activity in [8] is 144%; in [10], 108%; in experiment [9] it was 102%.

As for `COc1ccc(CNc2nc(N(CCO)CCO)nc3c2ncn3C(C)C)cc1`, the residual activity in experiment [1] turned out to be 107%; in experiment [2], 104%; in experiment [3] it was 65%; in experiment [4], 60%; in [5] it was 90%; in [6], 60%. Also, the residual activity turned out to be 122% in experiment [7], 85% in experiment [8], 99% in experiment [10] and 100% in experiment [9].

`O=C(O)c1ccc2c3c1cccc3c(=O)n1c3ccccc3nc21`: the residual activity was 103% in experiment [1]; 81% in experiment [2]; 97% in experiment [3]; 67% in [4]; 80% in experiment [5]; 28% in experiment [6]. Also, the residual activity was determined as 130% in [7], 73% in experiment [8], 67% in [10] and 23% in experiment [9].

For `CC(=O)c1ccc(N2CCOCC2)cc1O`, the residual activity in experiment [3] was 70%; in experiment [4], 71%; in [10] it was 105%; in experiment [9], 96%.

Take `COc1cc2ncnc(Nc3ccc(Oc4ccccc4)cc3)c2cc1OC`: the residual activity in [1] stood at 96%; in experiment [2] it was 80%; in experiment [3], 111%; in experiment [4], 124%; in experiment [5], 53%; in experiment [6], 38%. The figures for the residual activity in [10] and in [9] were 52% and 16%, respectively.

Take `CO[C@H]1[C@@H](OC)C[C@H](C)[C@@H](OC)C2=CC(=O)C=C(NC(=O)/C(C)=C/C=C/[C@H](OC)[C@@H](OC(N)=O)/C(C)=C/[C@@H]1C)C2=O`: the residual activity came out at 110% in experiment [1]; 102% in experiment [2]; 68% in experiment [3]; 72% in [4]; 105% in experiment [5]; 93% in experiment [6]. The residual activity in experiment [7] is 114%; in experiment [8] it was 82%; in [10], 104%; in experiment [9] it was 107%.

Consider `CO[C@H]1C[C@@H]2CC[C@@H](C)[C@@](O)(O2)C(=O)C(=O)N2CCCC[C@H]2C(=O)O[C@H]([C@H](C)C[C@@H]2CC[C@@H](O)[C@H](OC)C2)CC(=O)[C@H](C)/C=C(\C)[C@@H](O)[C@@H](OC)C(=O)[C@H](C)C[C@H](C)/C=C/C=C/C=C/1C`, for which the residual activity in [1] turned out to be 94%; in [2], 84%; in [3] it was 64%; in experiment [4], 76%; in [5], 101%; in experiment [6], 93%. Also, the residual activity in experiment [7] turned out to be 95%; in [8], 105%; in experiment [10] it was 105%; in [9], 88%.

On to `Nc1nc(Nc2ccc(S(N)(=O)=O)cc2)nn1C(=S)Nc1c(F)cccc1F`, for which the residual activity in experiment [1] is 0%; in experiment [2], 1%; in experiment [3] it was 0%; in experiment [4] it was 1%; in experiment [5], -1%; in experiment [6] it was -1%. Also, the residual activity in [7] came out at 3%; in experiment [8] it was 0%; in experiment [10], 6%; in experiment [9], 14%.

For the compound `COc1cc2ncnc(Nc3ccc(NC(=O)c4ccccc4)cc3)c2cc1OC`, the residual activity in [2] amounted to 95%; in experiment [3] it was 90%; in experiment [5], 108%; in [6] it was 59%; in experiment [7] it was 88%; in [8], 23%. In addition, the residual activity stood at 98% in [10] and 57% in experiment [9].

Take `Oc1ccc(Nc2nc(-c3ccc(Cl)cc3)cs2)cc1`: the residual activity in experiment [1] turned out to be 101%; in experiment [2] it was 76%; in experiment [3] it was 94%; in experiment [4] it was 102%; in experiment [5] it was 100%; in experiment [6], 90%. For the same compound, the residual activity amounted to 138% in experiment [7], 110% in experiment [8], 96% in experiment [10] and 80% in experiment [9].

For the compound `Cc1cc(Nc2nc(-c3ccccc3)nc3ccccc23)n[nH]1`, the residual activity in experiment [1] turned out to be 55%; in experiment [2], 11%; in [3], 59%; in [4], 10%; in experiment [5] it was 19%; in experiment [6], 1%. Further, the residual activity turned out to be 94% in experiment [7], 65% in [8] and 61% in experiment [9].

Take `Oc1n[nH]c2nnc(-c3c(-c4ccccc4)nn4ccccc34)cc12`: the residual activity in experiment [1] was found to be 96%; in experiment [2], 86%; in experiment [3], 72%; in experiment [4], 71%; in experiment [5], 98%; in [6] it was 105%. For the same compound, the residual activity was 104% in [7], 113% in [8], 107% in experiment [10] and 99% in experiment [9].

Take `Ic1cccc(CSc2nnc(-c3ccncc3)o2)c1`: the residual activity in experiment [1] turned out to be 39%; in experiment [2], 15%; in experiment [3], 50%; in experiment [4], 43%; in experiment [5] it was 69%; in experiment [6], 48%. The residual activity came out at 126% in experiment [7], 100% in [8], 91% in [10] and 89% in experiment [9].
